The supplement of paper PMC12645437, “Orthogonal IMiD-Degron Pairs Induce Selective Protein Degradation in Cells” (ACS Chemical Biology, 2025)
Over roughly 8,300 sequences, “log2 fold change of degron read counts, EGFP-low vs EGFP+ sorted cells (limma voom), compound-induced degradation” has its median near -1.1; the highest 2% begin near 3.2. Many of the other results were omitted from the sample, so the highest values are more common in it than they were.

T1: CRBN, Q96SW2
T1 chain: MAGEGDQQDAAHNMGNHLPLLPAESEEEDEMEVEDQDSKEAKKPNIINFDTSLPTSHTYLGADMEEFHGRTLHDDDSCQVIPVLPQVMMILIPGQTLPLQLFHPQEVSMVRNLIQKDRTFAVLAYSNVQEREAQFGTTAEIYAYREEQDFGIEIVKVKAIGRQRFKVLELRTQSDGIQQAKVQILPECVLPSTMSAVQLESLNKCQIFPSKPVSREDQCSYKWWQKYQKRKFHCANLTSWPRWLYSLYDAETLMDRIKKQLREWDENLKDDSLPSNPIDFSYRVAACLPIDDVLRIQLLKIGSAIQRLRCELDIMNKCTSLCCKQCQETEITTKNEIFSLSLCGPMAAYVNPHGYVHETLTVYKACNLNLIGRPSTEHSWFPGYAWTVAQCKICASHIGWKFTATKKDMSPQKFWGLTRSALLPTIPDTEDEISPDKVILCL


Target: T1, CRBN, Q96SW2
Test: log2 fold change of degron read counts, EGFP-low vs EGFP+ sorted cells (limma voom), compound-induced degradation; higher = more compound-induced degradation of the degron-EGFP fusion; degrons are variants of IKZF1/3 zinc finger 2; compound dose not given here
Conditions: Jurkat, 18 h
[1] = compound: compound 19 (5-tert-butyl-thalidomide)
[2] = compound: compound 22 (5-morpholino-thalidomide)
[3] = compound: compound 33 (diphenyl IMiD analogue)
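Also: pooled lentiviral library of zinc finger degron-EGFP fusions in mCherry-positive Jurkat cells, FACS-sorted after compound exposure, with degron abundance counted by next-generation sequencing.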

Sequence | log2 fold change of degron read counts [1] | log2 fold change of degron read counts [2] | log2 fold change of degron read counts [3] | log2 fold change of degron read counts (compound: thalidomide)
FQCPICGHTFTQKGNLLRHIKL [46F_47Q_49P_50I_52G_53H_54T_55F_67L_, Q9UKT9] | -2.53 | -2.01 | -1.64 | 0.116
FRCEVCGANFTQKGNLLRHIKL [46F_47R_49E_50V_52G_53A_54N_55F_67L_, Q9UKT9] | -1.19 | -1.18 | 1.07 | 0.852
FHCPVCGADFTQKGNLLRHIKL [46F_47H_49P_50V_52G_53A_54D_55F_67L_, Q9UKT9] | -0.685 | -1.25 | 0.492 | -1.46
FVCPICGRNFTQKGNLLRHIKL [46F_47V_49P_50I_52G_53R_54N_55F_67L_, Q9UKT9] | -1.5 | 0.0165 | -0.308 | 1.47
FDCNICGAGFTQKGNLLRHIKL [46F_47D_49N_50I_52G_53A_54G_55F_67L_, Q9UKT9] | -0.56 | -1.59 | -0.734 | -0.131
FGCNQCGRQFTQKGNLLRHIKL [46F_47G_49N_50Q_52G_53R_54Q_55F_67L_, Q9UKT9] | -1.78 | -3.61 | -1.87 | -1.99
FECNQCGAQFTQKGNLLRHIKL [46F_47E_49N_50Q_52G_53A_54Q_55F_67L_, Q9UKT9] | -3.22 | -3.17 | -2.23 | -1.78
FSCEVCGAVFTQKGNLLRHIKL [46F_47S_49E_50V_52G_53A_54V_55F_67L_, Q9UKT9] | 2.19 | 1.99 | 2.31 | 0.741
FFCEVCGAVFTQKGNLLRHIKL [46F_47F_49E_50V_52G_53A_54V_55F_67L_, Q9UKT9] | 2.87 | 3.44 | 1.92 | 1.04
FKCEVCGAVFTQKGNLLRHIKL [46F_47K_49E_50V_52G_53A_54V_55F_67L_, Q9UKT9] | -2.3 | -3.46 | -2.84 | -1.47
FQCEVCGAVFTQKGNLLRHIKL [46F_47Q_49E_50V_52G_53A_54V_55F_67L_, Q9UKT9] | -0.43 | 2.76 | 2.39 | 3.71
FVCEVCGAVFTQKGNLLRHIKL [46F_47V_49E_50V_52G_53A_54V_55F_67L_, Q9UKT9] | -0.567 | 1.18 | 2.1 | 2.01
FACEVCGAVFTQKGNLLRHIKL [46F_47A_49E_50V_52G_53A_54V_55F_67L_, Q9UKT9] | 3.24 | 2.04 | 1.3 | 0.155
FCCEVCGAVFTQKGNLLRHIKL [46F_47C_49E_50V_52G_53A_54V_55F_67L_, Q9UKT9] | 1.18 | 1.8 | 2.68 | 1.79
FLCEVCGAVFTQKGNLLRHIKL [46F_47L_49E_50V_52G_53A_54V_55F_67L_, Q9UKT9] | -1.19 | -1.32 | 0.896 | 1.47
FTCEVCGAVFTQKGNLLRHIKL [46F_47T_49E_50V_52G_53A_54V_55F_67L_, Q9UKT9] | -0.209 | 1.43 | 1.81 | 2.36
FDCEVCGAVFTQKGNLLRHIKL [46F_47D_49E_50V_52G_53A_54V_55F_67L_, Q9UKT9] | -0.0916 | -0.965 | 0.432 | 0.0687
FWCEVCGAVFTQKGNLLRHIKL [46F_47W_49E_50V_52G_53A_54V_55F_67L_, Q9UKT9] | 2.83 | 3.43 | 2.51 | 0.594
FHCEVCGAVFTQKGNLLRHIKL [46F_47H_49E_50V_52G_53A_54V_55F_67L_, Q9UKT9] | 0.991 | 1.24 | 1.22 | -0.292
FRCSVCGHRFTQKGNLLRHIKL [46F_47R_49S_50V_52G_53H_54R_55F_67L_, Q9UKT9] | -2.02 | -2.85 | -2.44 | -2.23
FYCNQCGHGFTQKGNLLRHIKL [46F_47Y_49N_50Q_52G_53H_54G_55F_67L_, Q9UKT9] | -2.38 | -2.88 | -2.5 | -2.33
FNCDVCGAIFTQKGNLLRHIKL [46F_47N_49D_50V_52G_53A_54I_55F_67L_, Q9UKT9] | -1.74 | -3.02 | -1.86 | -2.46
FWCEQCGAKFTQKGNLLRHIKL [46F_47W_49E_50Q_52G_53A_54K_55F_67L_, Q9UKT9] | 2.4 | 1.97 | -0.464 | -0.551
LMCNQCGFMCTQKGNLLRHIKL [46L_47M_49N_50Q_52G_53F_54M_55C_67L_, Q9UKT9] | -1.58 | -1.89 | -0.98 | -1.42
FSCDVCGATFTQKGNLLRHIKL [46F_47S_49D_50V_52G_53A_54T_55F_67L_, Q9UKT9] | 0.618 | 0.269 | 0.317 | -0.694
FDCEICGHGFTQKGNLLRHIKL [46F_47D_49E_50I_52G_53H_54G_55F_67L_, Q9UKT9] | -3.03 | -3.17 | -3 | -2.57
FSCEICGHVFTQKGNLLRHIKL [46F_47S_49E_50I_52G_53H_54V_55F_67L_, Q9UKT9] | -2.99 | -2.93 | -2.63 | -2.67
FYCDQCGAIFTQKGNLLRHIKL [46F_47Y_49D_50Q_52G_53A_54I_55F_67L_, Q9UKT9] | -1.03 | -1.1 | -1.87 | -2.56
